Screening results: PubChem BioAssay, National Center for Advancing Translational Sciences (NCATS)
KB-V1 cytotox – KB-V1 MDR subline cytotoxicity | Potency, µM (titrated, usually from 46.1 µM), usual class: cytotoxic | KB-V1 MDR cells viability, CellTiter-Glo, 72 h | 400,000 tested, 3.4% active; also: % is scaled to controls: 0 for no effect and ±100 for the full control effect; nearly all actives have a fitted effect of over 60% in size
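Cytotoxicity toward P-gp-expressing KB-V1 cells was determined as loss of CellTiter-Glo luminescence after 72 h at 37 degrees C. Compounds were tested in quantitative HTS format across a concentration range, with curves fitted to normalized data.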
ELG1 repair inh – ELG1-dependent DNA repair inhibition. Potency, µM (top dose mostly 46.1 µM), for inactives: top-dose activity change, negative = inhibition, actives largely listed as inhibitors. 330,000 tested, 2.3% active. HEK293T ELG1-luciferase reporter, luminescence, 16 h; DNA damage induced by 5-fluorouridine; also: % is scaled to controls: 0 for no effect and ±100 for the full control effect; nearly all actives have a fitted effect of over 55% in size
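Luminescence from the luciferase reporter, measured 30 min after ONE-Glo reagent at room temperature, was the read-out. Beforehand, 2,000 cells per well were exposed for 16 hr at 37 °C to 5-fluorouridine together with compound or vehicle.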
MCF10A rereplic – induces DNA re-replication in MCF 10a normal breast cells | MCF 10A DNA re-replication, Hoechst nuclear intensity, 48 h | Potency, µM (series often up to 46.1 µM), for the others: at the highest dose activity, positive = re-replication, usual class: activators | 350,000 tested, 2.9% active; also: % of control where 0% means no effect; nearly all actives have a fitted effect of over 50% in size
SW480 rereplic – inducers of DNA re-replication in SW480 colon cancer cells. AID 624297. Potency, µM (highest dose often 46.1 µM), inactives show at the highest dose re-replication activation, actives largely listed as activators. 340,000 tested, 1.8% active. SW480 DNA re-replication, Hoechst DNA content imaging, 48 h; also: % of control where 0% means no effect; nearly all actives have a fitted effect of over 55% in size
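SW480 cells exposed to compounds for 48 hr at 37 C, 5% CO2, then Hoechst-stained 40 min. Nuclear DNA content imaged by fluorescence scanning (405 nm excitation, 500-530 nm emission); re-replication scored as increased high-intensity nuclei.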
KB-3-1 cytotox – kills parental KB-3-1 adenocarcinoma cells; KB-3-1 viability, CellTiter-Glo ATP luminescence, 72 h; 400,000 tested, 1.4% active; AID 1347075; Potency, µM (series often up to 46.1 µM), most hits filed as cytotoxic; also: % is scaled to controls: 0 for no effect and ±100 for the full control effect; nearly all actives have a fitted effect of over 60% in size
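Parental KB-3-1 viability, qHTS format: 72 h compound exposure, 37 °C; CellTiter-Glo; media-only wells and DMSO plates as controls; concentration-effect fits on corrected data.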
* marks the source's active call; other numbers are inactive results; i = inactive; ? = inconclusive; · = no result given; [ ] = another dose, or the depositor's remark. The list is not random: actives were taken first. Their share in the collection is about 8.1%. Calls follow the shape of the dose curve; as a rule, active = well fitted curve in the direction sought with a large enough effect; inconclusive = small, poorly fitted or top-dose-only effect, or another doubt; inactive = no such curve, though single readings can be large; an effect the other way counts as inactive or inconclusive. Potency is read from the fitted curve at half-maximal effect.

SMILES | KB-V1 cytotox | ELG1 repair inh | MCF10A rereplic | SW480 rereplic | KB-3-1 cytotox
Cc1ccc(C2CC2C(=O)NNC(=S)Nc2cccc(C)c2)cc1 (stereo not given) | 16.4µM* | 0.6% | ? | ? | i
CC(C)(C)C1CCc2c(sc(NC(=O)c3ccccc3F)c2C(=O)NCc2ccco2)C1 (stereo not given) | i | · | · | · | i
O=C(NCCc1ccc(Cl)cc1)c1ccc2c(c1)N(Cc1ccc(Cl)cc1)C(=O)CS2 | i | · | · | · | i
CCN=C1S/C(=C/c2ccc(-c3ccc(Cl)cc3C(=O)O)o2)C(=O)N1CC | i | 2.0% | 6.51µM* | 11.6µM* | i
Cc1cc(C)n(CC(O)COc2ccc3ccccc3c2)n1 (stereo not given) | ? | ? | -6.5% | -2.1% | i
COc1ccc(C)cc1NC(=O)c1cc2c(=O)n3cccc(C)c3nc2s1 | i | · | · | · | i
O=C(CCN(CCO)Cc1ccccc1)Nc1ccc(Br)cc1 | 14.6µM* | 13.8% | 18.4% | 1.8% | i
COc1cccc(-c2nn(C)c3sc(C(=O)N4CCN(c5ccccn5)CC4)cc23)c1 | i | ? | ? | ? | i
Cc1cc(Nc2ccc(O)cc2)ccc1N | ? | -3.9% | · | · | i
COc1ccc(/C=C2\SC(=S)N(CCCC(=O)Nc3cc(C)on3)C2=O)cc1OC | i | 7.3µM* | 1.2% | -2.8% | i
O=C(CN1/C(=C(/O)c2ccccc2)C(=O)c2ccccc2S1(=O)=O)c1ccccc1 | 1.46µM* | -15.6% | 6.0% | -4.9% | ?
O=C(Nc1ccc(S(=O)(=O)N2CCCC2)cc1)c1ccc(Br)o1 | i | -0.7% | -1.5% | -4.9% | i
CCNC(=O)C1(C)CCN(C(=O)c2ccccc2C(F)(F)F)C1 (stereo not given) | i | · | · | · | i
COc1ccc(CN2C(=O)C(CC(=O)NCC3CCCCC3)CC(C(=O)N3CCOCC3)=C2C)cc1 (stereo not given) | i | · | · | · | i
COc1ccc(/C=N\NC(=O)c2ccccc2Cl)cc1COc1c(F)c(F)c(F)c(F)c1F | i | -15.1% | 9.2µM* | ? | ?
COc1ccc(S(=O)(=O)N(CC(=O)Nc2ccccc2Br)Cc2ccccc2)cc1 | ? | · | · | · | 16.4µM*
CCCCCCCCCCCCCCCC(=O)NCCc1c[nH]c2ccccc12 | i | -11.9% | ? | 6.1% | i
CC(=O)c1c(C)[nH]c(C(=O)OCC(=O)c2c[nH]c3ccccc23)c1C | i | ? | ? | ? | i
COc1ccc(NS(=O)(=O)c2ccc(C(=O)N(C)Cc3cccs3)cc2)cc1 | i | ? | ? | -29.1% | ?
CCCCCc1ccc(C(=O)CCC(=O)OCC(=O)N(CC)c2c(N)n(Cc3ccccc3)c(=O)[nH]c2=O)cc1 | i | -11.5% | 8.3% | 7.6% | i
O=[N+]([O-])c1ccc(-c2nc(-c3ccncc3)no2)cc1 | 18.4µM* | ? | -8.6% | 2.3% | i
COc1ccc(NC(=O)CN(C)CC(=O)NC2CCC(C)CC2)cc1 (stereo not given) | 20.6µM* | 11.6% | -3.6% | 2.2% | i
COc1ccc(S(=O)(=O)Cc2ccccc2)cc1N | ? | 4.5% | ? | 6.51µM* | ?
O=C(Nc1ccc(Cl)cc1)Nc1nnc(SCc2ccccc2)s1 | i | 6.3% | -0.3% | -4.5% | i
O=C(CN1C(=O)NC2(CCCC2)C1=O)NCCc1ccccc1 | i | 18.9% | -1.0% | 13.6% | i
SMILES | KB-V1 cytotox | ELG1 repair inh | MCF10A rereplic | SW480 rereplic | KB-3-1 cytotox
Cc1cc(/C=N\NC(=O)CC(=O)NC2CCCCC2)c(C)n1-c1cccc(Cl)c1Cl | 23.1µM* | -4.7% | ? | ? | ?
O=c1[nH]c(NCCO)nc2c1C1(CCCC1)Cc1ccccc1-2 | i | -4.8% | ? | -0.5% | i
Cc1ccc(NC(=S)Nc2cccc3cnccc23)c(C)c1 | ? | 20.6µM* | ? | -2.1% | i
CCOc1ccc(CCNC(=O)c2cc(-c3ccccc3)c(N3CCOCC3)s2)cc1OCC | i | 16.4µM* | 1.9% | -3.9% | i
O=C(Cn1ncc2ccsc2c1=O)N1CCN(c2ccc(Cl)cc2)CC1 | 20.6µM* | · | · | · | ?
Oc1cccc2ccc(/C=C/c3ccccc3Cl)nc12 | i | ? | 12.8% | ? | i
Cn1nc(C(F)(F)F)c(C(=O)Nc2ccc(F)cc2F)c1Cl | i | -15.1% | 6.1% | -9.2% | i
Cc1ccc(-n2c(-c3ccccc3)c[n+]3c2CCc2ccccc2-3)c(C)c1 | i | ? | 21.8% | 25.8% | 4.61µM*
Cc1ccc(NC(=O)CSC2=C(C#N)C(c3ccco3)CC(=O)N2)cc1 (stereo not given) | ? | ? | 13.5% | 3.3% | ?
CCCc1cc(CN2CCOCC2)c(O)c(CN2CCOCC2)c1O | ? | · | 14.6µM* | ? | i
CC(Oc1cc(F)ccc1[N+](=O)[O-])C(=O)Nc1ccc(S(=O)(=O)N2CCCC2)cc1 (stereo not given) | ? | ? | 20.6µM* | 16.4µM* | i
O=C(CN1CCC(C(=O)c2ccc(F)cc2)CC1)NCc1ccccc1F | 9.2µM* | 1.5% | -0.1% | 16.9% | ?
CCCc1cc(C(=O)N2CCCC(C(=O)c3ccc(Cl)cc3)C2)n(C)n1 (stereo not given) | i | -3.2% | -8.0% | 29.7% | i
Cc1ccc(C(=O)c2cnc3cc4c(cc3c2S(=O)(=O)c2ccccc2)OCCO4)cc1 | 16.4µM* | ? | ? | ? | ?
O=C1C=C(c2ccccc2)C(O)(c2ccccc2)C1 (stereo not given) | i | -3.5% | -0.1% | -6.2% | i
O=C(Cn1ncc2c3ccccc3n(Cc3cccc(Cl)c3)c2c1=O)NCc1cccs1 | i | · | · | · | i
N#CCSc1nc2ccccc2c(=O)n1CCCC(=O)NCc1ccco1 | ? | 6.6% | -1.2% | -8.9% | i
